{
  "source": "PubChem BioAssay (NCI)",
  "system": "MDA-MB-468 breast",
  "assay": "NCI-60 one-dose screen, 48 h (100 = growth as untreated, 0 = no growth, -100 = all killed)",
  "settings": "10 µM unless noted",
  "note": "Several values for one entry are separate records, joined by “and”; a condition that tells them apart may be missing. Identical values can stand only once. Compounds without any hit were thinned out: in the full panel of roughly 83,000, 20% have a hit.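 How to read the values: 0–100, growth inhibition (40 = 60% inhibited); 0, no net growth; -100 to 0, cell death (-40 = 40% of starting cells died; -100 = all dead).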 A number with no mark means an inactive call. Activity calls are given as the source filed them. The calls were made as follows: active = growth percent below 10; inactive = the rest.",
  "data": [
    {"smiles": "COc1ccc(-c2cc(-c3ccc(Cl)cc3)c(C#N)c(=O)n2Cc2ccc(C(=O)Nc3ccccc3N)cc2)cc1", "values": [
      {"measurement": "growth", "value": 63.8, "unit": "%"}
    ]},
    {"smiles": "CCCS(=O)(=O)Nc1ccc(F)c(C(=O)c2c[nH]c3ncc(-c4ccc(Cl)cc4)cc23)c1F", "values": [
      {"measurement": "growth", "value": 39.3, "unit": "%"}
    ]},
    {"smiles": "C=C1C(=O)O[C@H]2[C@H]1CC/C(Cn1cc(-c3cc(C(F)(F)F)cc(C(F)(F)F)c3)nn1)=C\\CC[C@@]1(C)O[C@@H]21", "values": [
      {"measurement": "growth", "value": "-56.7% (active)"}
    ]},
    {"smiles": "NS(=O)(=O)c1ccc(CCN2C(=O)C3C(C2=O)C2(Cl)C(Cl)=C(Cl)C3(Cl)C2(Cl)Cl)cc1", "note": "(stereo not drawn)", "values": [
      {"measurement": "growth", "value": 109, "unit": "%"}
    ]},
    {"smiles": "O=C(CCn1cc[n+](CC(=O)c2ccc(-c3ccccc3)cc2)c1)Nc1cccc2cccnc12", "values": [
      {"measurement": "growth", "value": "-16.8% (active)"}
    ]},
    {"smiles": "Cc1ncc(C(=O)Nc2ccc(CN3CCN(C)CC3)c(C(F)(F)F)c2)cc1C#Cc1ccc(N)nc1", "values": [
      {"measurement": "growth", "value": 10.9, "unit": "%"}
    ]},
    {"smiles": "COc1ccc(C(c2cc(OC)c(OC)c(OC)c2)N2CCCCC2)cc1", "note": "(stereo not drawn)", "values": [
      {"measurement": "growth", "value": "9.32% (active)"}
    ]},
    {"smiles": "Clc1ccc(-c2cnc3nonc3n2)s1", "values": [
      {"measurement": "growth", "value": 49.6, "unit": "%"}
    ]},
    {"smiles": "CC(=O)n1cc(/C=C2\\N=C(c3ccc(Cl)cc3)N(c3ccc(S(=O)(=O)Nc4nccs4)cc3)C2=O)c2ccccc21", "values": [
      {"measurement": "growth", "value": 96.1, "unit": "%"}
    ]},
    {"smiles": "CC(=O)c1ccc(Nc2nccc(-c3ccc(Cl)cc3)n2)cc1", "values": [
      {"measurement": "growth", "value": 76.7, "unit": "%"}
    ]},
    {"smiles": "N=C(N)c1ccc(-c2ccc(-c3ccc(Cl)c(Cl)c3)o2)nc1", "values": [
      {"measurement": "growth", "value": "-17% (active)"}
    ]},
    {"smiles": "NC(N)=N/N=C/c1cccc(Br)c1", "values": [
      {"measurement": "growth", "value": 87, "unit": "%"}
    ]},
    {"smiles": "Cc1cccc([N+](=O)[O-])c1I", "values": [
      {"measurement": "growth", "value": 104, "unit": "%"}
    ]},
    {"smiles": "Nc1ccc(Br)cc1C(F)(F)F", "values": [
      {"measurement": "growth", "value": 110, "unit": "%"}
    ]},
    {"smiles": "CC(=O)N(O)c1ccc(/C=C/c2ccccc2)cc1", "values": [
      {"measurement": "growth", "value": "-63.5% (active)"}
    ]},
    {"smiles": "Cc1c(C)c2c(c(C)c1NC(=O)/C=C\\C(=O)O)CCC(C)(CCCC(C)CCCC(C)CCCC(C)C)O2", "note": "(stereo not drawn)", "values": [
      {"measurement": "growth", "value": "-45.3% (active)"}
    ]},
    {"smiles": "CC(C)n1c(/C=C/[C@@H](O)C[C@@H](O)CC(=O)O)c(-c2ccc(F)cc2)c2ccccc21", "values": [
      {"measurement": "growth", "value": 81.7, "unit": "%"}
    ]},
    {"smiles": "O=C(Nc1ccc(Cl)cc1)c1cc(-c2ccc(F)cc2)c2sc(=O)[nH]c2n1", "values": [
      {"measurement": "growth", "value": "-8.3% (active)"}
    ]},
    {"smiles": "CCOc1ccccc1C(=O)/C=C/c1cc2ccccc2[nH]c1=O", "values": [
      {"measurement": "growth", "value": "-20.2% (active)"}
    ]},
    {"smiles": "CN1CCN(c2nc(C3=C(c4c[nH]c5ccccc45)C(=O)NC3=O)c3ccccc3n2)CC1", "values": [
      {"measurement": "growth", "value": 131, "unit": "%"}
    ]},
    {"smiles": "O=C(CS(=O)c1oc(-c2cccs2)nc1S(=O)(=O)c1ccc(Br)cc1)c1ccccc1", "note": "(stereo not drawn)", "values": [
      {"measurement": "growth", "value": 101, "unit": "%"}
    ]},
    {"smiles": "CCNC(=O)N1CCc2cc(OC)c(OCCc3ccc(OC)c(N)c3)cc2C1c1ccc(C)cc1C", "note": "(stereo not drawn)", "values": [
      {"measurement": "growth", "value": "-0.144% (active)"}
    ]},
    {"smiles": "CS(=O)(=O)c1nccc(-c2c(-c3ccc(F)c(OCCc4ccccc4)c3)nc3sccn23)n1", "values": [
      {"measurement": "growth", "value": "-83.4% (active)"}
    ]},
    {"smiles": "CN1CCN(Cc2ccc(NC(=O)c3cncc(C#Cc4cnccc4C#N)c3)cc2C(F)(F)F)CC1", "values": [
      {"measurement": "growth", "value": 90.5, "unit": "%"}
    ]},
    {"smiles": "N#CC1C(=O)c2ccccc2C1c1ccccc1", "note": "(stereo not drawn)", "values": [
      {"measurement": "growth", "value": "94.3% and 119%"}
    ]},
    {"smiles": "Oc1[nH]c2ccccc2c1Nn1c(N=N/C=c2/ccc3c(c2)C=NN=3)n[nH]c1=S", "values": [
      {"measurement": "growth", "value": 107, "unit": "%"}
    ]},
    {"smiles": "C/C=C(\\C)C(C(=O)NC1CCCCC1)N(C(=O)C1CCc2cc(F)ccc2O1)c1ccc(Cl)cc1", "note": "(stereo not drawn)", "values": [
      {"measurement": "growth", "value": 97, "unit": "%"}
    ]},
    {"smiles": "C#CCOc1cccc(Nc2ncnc3cc(NC(=O)CCl)ccc23)c1", "values": [
      {"measurement": "growth", "value": "-52.5% (active)"}
    ]},
    {"smiles": "Cc1ccc(C(=O)Nc2ccc(CN3CCN(C)CC3)c(C(F)(F)F)c2)cc1C#Cc1cnc(N)c2ccccc12", "values": [
      {"measurement": "growth", "value": "-61.7% (active)"}
    ]},
    {"smiles": "Clc1ccc2c(N/N=C/c3c[nH]c4ccccc34)ccnc2c1", "values": [
      {"measurement": "growth", "value": "-75.9% (active)"}
    ]},
    {"smiles": "COC(=O)c1nc(-c2ccc(C)cc2)oc1Sc1ccc(C)cc1", "values": [
      {"measurement": "growth", "value": 121, "unit": "%"}
    ]},
    {"smiles": "CN(C)CCCOc1ccc(NC2=C(Cl)C(=O)C(Nc3ccc(OCCCN(C)C)cc3)=C(Cl)C2=O)cc1", "values": [
      {"measurement": "growth", "value": "-57.2% (active)"}
    ]},
    {"smiles": "COc1ccc(Cc2cc(-c3ccccc3C)n[nH]c2=O)cc1", "values": [
      {"measurement": "growth", "value": 91.1, "unit": "%"}
    ]},
    {"smiles": "COc1ccc2c(O)c(/C=C3\\N=Nc4ccccc43)oc2c1C[C@H]1CCNC[C@H]1F", "values": [
      {"measurement": "growth", "value": 75.6, "unit": "%"}
    ]},
    {"smiles": "Cc1[nH]c(C(=O)Nc2ccccc2OCc2cccc(C(=O)NC3CCCNC3)c2)c(Cl)c1Cl", "note": "(stereo not drawn)", "values": [
      {"measurement": "growth", "value": "-80.6% (active)"}
    ]},
    {"smiles": "Cc1ccc(OCCCCCCNCCO)c(C)c1", "values": [
      {"measurement": "growth", "value": "-15.9% (active)"}
    ]},
    {"smiles": "O=C(O)c1ccccc1Oc1cc(-c2ccco2)nc(OCCBr)n1", "values": [
      {"measurement": "growth", "value": 119, "unit": "%"}
    ]},
    {"smiles": "NC(N)=Nc1ccc(Oc2cccc(Oc3ccc(Cl)c(C(F)(F)F)c3)c2)cn1", "values": [
      {"measurement": "growth", "value": "-79.3% (active)"}
    ]}
  ]
}
